Laboratory results reported in the supplement of paper PMC7380943.
Where a name gives a salt, the structure may show the parent alone. ± gives the standard deviation of the averaged measurements.

Tests used:
[1] = system: CLZ3 (HCA2 human fibroblast dual HR-NHEJ reporter); assay: NHEJ repair efficiency (GFP+ cells) relative to control (log10 fold); higher = more non-homologous end joining; details: 5 µM; doxycycline 0.5 ug/mL
[2] = system: CLZ3 (HCA2 human fibroblast dual HR-NHEJ reporter); assay: HR repair efficiency (tdTomato+ cells) relative to control (log10 fold); higher = more homologous recombination; details: 5 µM; doxycycline 0.5 ug/mL
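Wherever HR repair efficiency (tdTomato+ cells) relative to control is given: compound given one day before doxycycline, which switches on I-SceI endonuclease expression to create double-strand breaks within the integrated reporter.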
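Wherever NHEJ repair efficiency (GFP+ cells) relative to control is given: compound given one day ahead of doxycycline, which switches on I-SceI endonuclease to cut the chromosomally integrated reporter and create DSBs.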

Compound	NHEJ repair efficiency (log10) [1]	HR repair efficiency (log10) [2]
CC[C@H]1CN2CC[C@]3(C(=O)Nc4ccccc43)[C@@H]2C[C@@H]1/C(=C\OC)C(=O)OC [Rhynchophylline]	-0.15	-0.0611
CCN1C[C@]2(COC)[C@H](O)C[C@H](OC)[C@@]34[C@@H]5C[C@@]6(O)[C@H](OC(=O)c7ccccc7)[C@@H]5[C@@](O)([C@@H]([C@H](OC)[C@H]23)[C@@H]14)[C@@H](O)[C@@H]6OC [Benzoylaconine]	-0.0909	0.0403
CCN1C[C@]2(C)CC[C@H](OC)[C@@]34C1[C@]1(OCO[C@@]15C[C@H](OC)[C@H]1C[C@]3(O)[C@@H]5[C@H]1OC)[C@@H](OC(C)=O)[C@H]24 [Deltaline]	-0.125	-0.263
O=c1ccc2cc(O[C@@H]3O[C@H](CO)[C@@H](O)[C@H](O)[C@H]3O)c(O)cc2o1 [Aesculin]	0.023	0.148
O=c1cccc2n1CC1CC2CN2CCCCC12 (stereo not drawn) [Thermopsine]	0.0072	-0.25
C[C@@]12C[C@@H](c3ccoc3)OC(=O)[C@@H]1CC[C@]1(C)[C@H]2[C@@H]2C=C[C@@]1(O)C(=O)O2 [Columbin]	-0.00145	-0.0272
C=C(C)C1CC=C(C=O)CC1 (stereo not drawn) [Perillaldehyde]	0.0128	-0.104
O=c1ccc2cc(O[C@@H]3O[C@H](CO)[C@@H](O)[C@H](O)[C@H]3O)c(O)cc2o1 [Esculin Sesquihydrate]	0.0261	0.046
CC(C)c1ccc2c(c1O)CC[C@H]1C3=C(CC[C@]21C)C(=O)OC3 [Triptophenolide]	-0.142 ± 0.096	-0.108 ± 0.2
COc1ccc(Cc2nccc3cc(OC)c(OC)cc23)cc1OC [Papaverine hydrochloride]	-0.296	-0.22
C[C@H]1CC[C@H]2[C@H](C)[C@@H]3CC[C@@H]4[C@@H](C[C@H]5[C@H]4C[C@@H](O)[C@H]4C[C@@H](O)CC[C@@]45C)[C@@H]3CN2C1 [Hupehenine]	0.00613	-0.0543
C[C@H]1C(=O)O[C@@H]2CCN3CC=C(COC(=O)[C@](C)(O)[C@]1(C)O)[C@H]23 [Monocrotaline]	-0.0165	0.0383
CNCC(O)c1ccc(O)cc1 (stereo not drawn) [Synephrine]	0.0915	0.108
C[C@@H]1CC[C@H]2[C@@H](C)C(=O)O[C@@H]3O[C@@]4(C)CC[C@@H]1[C@]32OO4 [Artemisinin]	0.1	0.328
CCN1C[C@]2(COC)[C@H](O)C[C@H](OC)[C@]34C1[C@H]([C@H](OC)[C@H]23)[C@@]1(OC(C)=O)C[C@H](OC)[C@@H]2C[C@@H]4[C@@H]1[C@H]2OC(=O)c1ccccc1 [13-Dehydroxyindaconintine]	0.0298	-0.0247
O=C1CCC[C@@H]2[C@H]3CCCN4CCC[C@@H](CN12)[C@@H]34 [Matrine]	-0.00125	-0.0371
CC(C)(C)[C@]1(O)CC2OC(=O)CC23C(=O)OC2OC(=O)[C@H](O)C231 (stereo partly drawn) [Bilobalide]	0.0452	0.0541
COc1cc(C2OCC3C(c4cc(OC)c(O[C@@H]5O[C@H](CO)[C@@H](O)[C@H](O)[C@H]5O)c(OC)c4)OCC23)cc(OC)c1O[C@H]1O[C@@H](CO)[C@H](O)[C@@H](O)[C@@H]1O (stereo partly drawn) [Eleutheroside E]	0.119	-0.0597
CCN1C[C@]2(COC)[C@H](O)C[C@H](OC)[C@]34C1[C@H]([C@H](OC)[C@H]23)[C@]1(O)[C@H]2[C@@H](O)[C@](O)(C[C@H]24)[C@@H](OC)[C@@H]1O [Aconine]	-0.104	0.0705
CN(C)CCc1ccc(O)cc1 [Hordenine]	-0.0244	0.111
COc1cc2c(cc1O)C[C@@H]1NCCc3cc(OC)c(O)c-2c31 [Norisoboldine]	-0.132	-0.0981
CCN1C[C@]2(COC)CC[C@H](O)C34C1C([C@H](OC)[C@@H]32)[C@]1(O)[C@@H]2[C@H]4CC([C@@H](OC)[C@@H]1O)[C@@H]2O [Fuziline]	0.0177	0.0271
CCN1C[C@]2(COC)CC[C@H](OC)[C@]34C1[C@H]([C@H](OC)[C@H]23)[C@@]1(OC(C)=O)C[C@H](OC)[C@@]2(O)C[C@@H]4[C@@H]1[C@H]2OC(=O)c1ccc(OC)cc1 [Crassicauline A]	0.00451	0.0792
CCN1C[C@]2(COC)CC[C@H](O)[C@]34C1[C@@](O)([C@@H](OC)[C@H]23)[C@@]1(O)C[C@H](OC)[C@H]2C[C@@H]4[C@@H]1[C@H]2OC [Delsoline]	-0.0325	0.0487
